Source: PubChem BioAssay (several laboratories)
Sampled rows, rich in hits. Any-hit rate of the full collection: about 3.1%.
LMP1 NFkB inh – EBV LMP1-driven NF-kappaB luciferase reporter inhibitors, primary screen, cell-based, luminescence, single point | 350,000 compounds, 0.69% hits | inhibition, % at 12.5 µM | LMP1-induced NF-kappaB luciferase reporter cells; in the data active means inhibition above about 41%; inconclusive means no clear call, values can overlap the other calls;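 further: 0% = neutral control wells and 100% = reference inhibitor control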
TROY NFkB inh – inhibitors of TROY-driven NF-kB signaling, primary screen, Q293 LMP1-TROYcd cells, NF-kB luciferase, uHTS; AID 1347056, 2019; 360,000 compounds, 0.98% hits; inhibition, % at 10 µM; Q293 LMP1-TROYcd NF-kB luciferase reporter, 4 h;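 active means compounds whose plate-normalised and pattern-corrected inhibition of the luciferase reporter signal at the single screening dose is 50% or more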
EWS-Fli block – EWS/Fli-driven NR0B1 reporter inhibitors, primary screen, A673 cells, NR0B1 luciferase, luminescence, MLPCN library | viability-normalised | inhibition, % at 12.6 µM | 350,000 compounds, 0.67% hits | AID 651661, 2012;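 active means mean inhibition of at least 50% after viability correction, with every replicate also passing that limit; inconclusive means mean reaches 50% but only one of two replicates passes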;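 further: firefly luciferase signal divided by Alamar Blue viability fluorescence both relative to DMSO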
LGR2 inh – inhibitors of bursicon-induced LGR2 CRE-luciferase signal, primary screen, cell-based, HEK293, CRE-luciferase reporter, bursicon stimulation | AID 720647, 2013 | inhibition, % at 9.99 µM | bursicon-stimulated, 4 h | Drosophila bursicon receptor LGR2 (rickets) | 380,000 compounds, 0.35% hits;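 active means drop in luminescence signal, shown as inhibition above about 50% in the replicate tests, limit read from the data, passing the limit was not always enough; inconclusive means probably only some replicates passing the limit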;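 further: agonist challenge used bursicon conditioned medium at about half maximal strength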
PAX8 inh HTS – inhibitors of PAX8-driven TPO luciferase reporter, primary screen, RMG-I cells, single concentration; inhibition, % at 12.6 µM; 360,000 compounds, 1.2% hits; SteadyGlo, 24 h; AID 652154, 2013;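 active means mean replicate inhibition at least 60% with every replicate also reaching 60%; inconclusive means only one of the two criteria is met; inactive means mean below 60% and not all replicates reaching 60%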;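 further: luciferase light reporting Pax8 driven TPO promoter activity; plate controls were median of neutral control wells for no effect and mitoxantrone controls for full effect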
TWEAK-Fn14 inh – inhibitors of TWEAK-Fn14 signaling, primary screen, luciferase reporter cells, uHTS; inhibition, % at 10 µM; TWEAK-stimulated Fn14 reporter cells, luciferase luminescence, 8 h; 360,000 compounds, 2% hits; in the data active means inhibition above about 50%
* hit, by the source's call; ? = inconclusive; / = no result shown; ! = not confirmed by another sample.

SMILES	LMP1 NFkB inh	TROY NFkB inh	EWS-Fli block	LGR2 inh	PAX8 inh HTS	TWEAK-Fn14 inh
COc1ccc(NC(=O)N(C)C[C@@H]2OCCCC[C@@H](C)Oc3ccc(NC(=O)Nc4ccc(F)cc4)cc3C(=O)N([C@H](C)CO)C[C@H]2C)cc1	/	/	-5	6	8	/
CN(C)c1ccc(Nc2ncnc3ccc(Br)cc23)cc1	10	48	-43	11	-77	82*
CSc1ccccc1NC(=O)CN(C1CCCCC1)S(C)(=O)=O	-7	22	/	/	-11	14
COC(=O)c1ccc2nc(NC(=O)C(C)(C)C)sc2c1	5	81*	54*	64*	13	96*
CCOC(=O)C(C)Oc1nc(Oc2ccccc2)nc(N(C)C)n1 (stereo unspecified)	0	/	/	/	/	50*
COc1ccc(C(=O)CCS(=O)(=O)c2ccc(C)cc2)cc1OC	-1	20	-2	8	96*	5
Cc1nc(S/C(=C\c2ccc(OCc3ccccc3Cl)cc2)C(=O)O)n[nH]1	-5	/	/	-5	/	83*
Cc1c(NC(=O)c2ccc(C(C)(C)C)cc2)cccc1[N+](=O)[O-]	-8	-62	-138	-26	-103	-18
O=C(CN1C(=O)c2ccccc2S1(=O)=O)Nc1ncc(Cl)cc1Cl	41*	55*	58*	69*	39	75*
CCSc1ccccc1C(=O)N1CCCC1	-2	12	/	/	/	1
COc1ccc(CNCCC(c2ccc(OC(C)C)cc2)c2ccccc2OC)cc1 (stereo unspecified)	16	-9	48	-1	68*	3
C[C@H](CO)N1C[C@H](C)[C@@H](CN(C)S(=O)(=O)c2cccs2)Oc2ccc(NC(=O)Nc3ccccc3)cc2CC1=O	/	/	-5	-15	4	/
CC1(Cc2ccc(C(F)(F)F)o2)C(=O)Nc2ccc(-c3cccc(C(F)(F)F)c3)cc21 (stereo unspecified)	/	4	7	3	30	3
Cn1nc(C(=O)Nc2ccc3c(c2)OCCO3)cc1C(=O)O	17	61*	/	/	/	72*
COc1ccc(N(Cc2cc(=O)[nH]c3ccccc23)C(=O)CCl)cc1	2	9	66*	16	0	41
C[C@H](CO)N1C[C@H](C)[C@@H](CN(C)Cc2ccc(Oc3ccccc3)cc2)OCc2ccccc2-c2c(n(C)c3ccccc23)C1=O	/	/	8	12	89*	/
Cc1cc(C)n2nc(NCc3cccc(Br)c3)nc2n1	-1	80*	/	/	-10	-18
COCC(=O)N(C)C[C@H]1Oc2cc(C3=CCCC3)ccc2S(=O)(=O)N([C@@H](C)CO)C[C@H]1C	/	/	-1	-6	2	/
C(C#CCCCCCCCCC[n+]1ccccc1)#CCCCCCCCCC[n+]1ccccc1	37	44	/	/	/	90*
C[C@@H]1CCCCO[C@H](CN(C)C(=O)CCC(F)(F)F)[C@@H](C)CN([C@@H](C)CO)C(=O)c2cc(NC(=O)Cc3ccccc3)ccc2O1	/	/	6	21	22	/
CCOc1ccc(/C=N/NC(=O)c2[nH]c3ccc(C)cc3c2C)cc1	0	13	-3	-14	-2	14
COc1cc(O)c(C(C)=O)c2c1C=CC(C)(C)O2	-12	3	-75	-1	/	3
COCC(=O)Nc1ccc2c(c1)C(=O)N(C)[C@H]1CC[C@H](CC(=O)NCc3ccccc3Cl)O[C@@H]1CO2	/	/	-2	5	10	/
CN1CCN(CCCNC(=O)c2ccc(/C=C3\Oc4ccccc4N(Cc4ccccc4F)C3=O)cc2)CC1	-6	-5	20	-12	13	-67
CCCC(=O)N1CC2(C1)CN(C(=O)COC)[C@H](CO)c1c2c2ccc(OC)cc2n1C	/	/	-1	-9	/	/
SMILES	LMP1 NFkB inh	TROY NFkB inh	EWS-Fli block	LGR2 inh	PAX8 inh HTS	TWEAK-Fn14 inh
COc1ccc(CN(C)C[C@@H]2OCCCC[C@@H](C)Oc3ccc(NC(=O)c4ccccc4)cc3C(=O)N([C@@H](C)CO)C[C@@H]2C)cc1	/	/	-3	11	4	/
CNC[C@H]1Oc2ccc(NS(=O)(=O)c3ccc(C)cc3)cc2C(=O)N([C@@H](C)CO)C[C@H]1C	/	/	-1	-12	-11	/
COc1ccc(-c2cc(=O)oc3c(C)c(O)ccc23)cc1	-5	61*	-6	13	26	72*
CCCN(CC1CC1)c1nc(C)nc(Nc2c(Cl)cc(Cl)cc2Cl)c1Cl	78*	-3	-12	16	1	15
CCOc1cccc(NC(=O)Cc2cccs2)c1	1	/	/	/	/	110*
Cc1nc(Nc2nc3c(c(=O)[nH]2)CCC3)nc2ccccc12	-20	-36	/	/	/	69*
CCc1nnc(NC(=O)c2nc(S(=O)(=O)Cc3ccc(C)cc3)ncc2Cl)s1	10	51*	/	-22	6	95*
C[C@H](CO)N1C[C@H](C)[C@@H](CN(C)S(=O)(=O)c2ccc(Cl)cc2)OCCCC[C@H](C)Oc2ccc(NS(=O)(=O)c3ccccc3)cc2C1=O	/	/	7	1	76*	/
Cc1c(C(=O)N/N=C/c2ccc(Cl)cc2)[nH]c2ccc(Cl)cc12	-5	44	59*	-7	58	48
OCC1CCCC(n2cnc3c(=S)nc[nH]c32)O1 (stereo unspecified)	-21	3	1	-16	13	-12
O=C(CN1C(=O)c2ccccc2S1(=O)=O)c1ccccc1	61*	77*	/	/	/	100*
CCS(=O)(=O)NCC[C@H]1CC[C@H](NC(=O)C2CC2)[C@@H](CO)O1	/	/	-3	5	/	/
C[C@@H]1CN([C@H](C)CO)C(=O)c2cc(C#CC3CCCCC3)cnc2O[C@@H]1CN(C)C(=O)Nc1ccccc1	/	/	-6	-10	-2	/
CCC(=O)N1CC(=O)N2[C@H](C1)[C@H](c1ccc(-c3cccc(C(=O)N(C)C)c3)cc1)[C@@H]2CO	/	/	/	-11	/	/
